Experimental data from PubChem BioAssay AID1159580 (chemical genetic matrix, 2015).
Values joined by “and” are separate entries in the source; they are usually repeats but may differ in a detail not shown here. Equal entries are not always repeated. The campaign covered roughly 5,500 compounds. About 2,000 (36%) were called active. Roughly 18% stayed inconclusive and do not appear here. Cut-off read from the data, not from the text of the source: active = normalized growth mostly below about 0.91 (no sharp cut-off); inconclusive = no clear call, values can overlap the other calls; inactive = mostly above about 0.92. The list shows a part of the results.

Test: chemical genetic growth profiling, strain panel (AID 1159580);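 note: tested at 20 µM; growth read once vehicle control cultures reached saturation at 30 °C; 1 = growth at the plate median or of vehicle wells; lower values mean less growth of the strain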
Settings: growth OD

Measured: normalized growth

CN/C(=C\[N+](=O)[O-])NCCSCc1ccc(CN(C)C)o1
inactive: S. cerevisiae deletion strains, locus YKL009W, strain mrt4, stronger effect = lower value 1.02 | S. cerevisiae deletion strains, locus YKL068W, stronger effect = lower value 0.999 | S. cerevisiae deletion strains, locus YKL085W, strain MDH1 (second series), stronger effect = lower value 1.01 | S. cerevisiae deletion strains, locus YKL085W, strain MDH1, stronger effect = lower value 1.01 | S. cerevisiae deletion strains, locus YKL160W, strain elf1, stronger effect = lower value 0.988 | S. cerevisiae deletion strains, locus YKL190W, strain CNB1, stronger effect = lower value 1.01 | S. cerevisiae deletion strains, locus YKR001C, strain vps1, stronger effect = lower value 0.993 | S. cerevisiae deletion strains, locus YKR026C, strain gcn3, stronger effect = lower value 1 | S. cerevisiae deletion strains, locus YKR091W, strain srl3, stronger effect = lower value 0.988 | S. cerevisiae deletion strains, locus YLL001W, strain dnm1, stronger effect = lower value 0.989 | S. cerevisiae deletion strains, locus YLL026W, stronger effect = lower value 0.992 | S. cerevisiae deletion strains, locus YLL041C, strain sdh2, stronger effect = lower value 0.979 | S. cerevisiae deletion strains, locus YLR027C, strain aat2, stronger effect = lower value 0.989 | S. cerevisiae deletion strains, locus YLR039C, strain RIC1, stronger effect = lower value 1.05 | S. cerevisiae deletion strains, locus YLR058C, strain SHM2, stronger effect = lower value 1.03 | S. cerevisiae deletion strains, locus YLR102C, strain apc9, stronger effect = lower value 0.977 | S. cerevisiae deletion strains, locus YLR113W, strain HOG1, stronger effect = lower value 0.996 | S. cerevisiae deletion strains, locus YLR221C, strain rsa3, stronger effect = lower value 0.993 | S. cerevisiae deletion strains, locus YLR258W, strain gsy2, stronger effect = lower value 0.99 | S. cerevisiae deletion strains, locus YLR262C, strain YPT6 (second series), stronger effect = lower value 0.972 | S. cerevisiae deletion strains, locus YLR262C, strain YPT6, stronger effect = lower value 1.11 | S. cerevisiae deletion strains, locus YLR268W, strain sec22, stronger effect = lower value 0.997 | S. cerevisiae deletion strains, locus YLR320W, strain mms22, stronger effect = lower value 0.99 | S. cerevisiae deletion strains, locus YLR330W, strain CHS5, stronger effect = lower value 1.01 | S. cerevisiae deletion strains, locus YLR342W, strain FKS1 (second series), stronger effect = lower value 1.01 | S. cerevisiae deletion strains, locus YLR342W, strain FKS1, stronger effect = lower value 0.969 | S. cerevisiae deletion strains, locus YLR357W, strain rsc2, stronger effect = lower value 0.908 | S. cerevisiae deletion strains, locus YLR370C, strain arc18, stronger effect = lower value 0.982 | S. cerevisiae deletion strains, locus YLR371W, strain rom2, stronger effect = lower value 0.983 | S. cerevisiae deletion strains, locus YLR384C, strain iki3, stronger effect = lower value 0.989 | S. cerevisiae deletion strains, locus YLR418C, strain cdc73, stronger effect = lower value 0.994 | S. cerevisiae deletion strains, locus YML016C, strain PPZ1, stronger effect = lower value 1.02 | S. cerevisiae deletion strains, locus YML032C, strain rad52, stronger effect = lower value 0.977 | S. cerevisiae deletion strains, locus YML120C, strain ndi1, stronger effect = lower value 0.981 | S. cerevisiae deletion strains, locus YML124C, strain tub3, stronger effect = lower value 0.991 | S. cerevisiae deletion strains, locus YMR058W, strain fet3, stronger effect = lower value 0.979 | S. cerevisiae deletion strains, locus YMR078C, strain ctf18, stronger effect = lower value 0.987 | S. cerevisiae deletion strains, locus YMR125W, strain sto1, stronger effect = lower value 0.982 | S. cerevisiae deletion strains, locus YMR129W, stronger effect = lower value 0.995 | S. cerevisiae deletion strains, locus YMR205C, strain PFK2, stronger effect = lower value 0.976 | S. cerevisiae deletion strains, locus YMR223W, strain ubp8, stronger effect = lower value 0.996 | S. cerevisiae deletion strains, locus YMR231W, strain pep5, stronger effect = lower value 0.997 | S. cerevisiae deletion strains, locus YMR263W, strain SAP30, stronger effect = lower value 1.04 and 1 | S. cerevisiae deletion strains, locus YMR307W, strain GAS1, stronger effect = lower value 1.07 and 1.03 | S. cerevisiae deletion strains, locus YNL067W, strain RPL9B, stronger effect = lower value 1.04 | S. cerevisiae deletion strains, locus YNL071W, strain lat1, stronger effect = lower value 0.987 | S. cerevisiae deletion strains, locus YNL128W, strain TEP1, stronger effect = lower value 1.02 | S. cerevisiae deletion strains, locus YNL153C, strain GIM3, stronger effect = lower value 1.01 | S. cerevisiae deletion strains, locus YNL175C, strain NOP13, stronger effect = lower value 0.997 | S. cerevisiae deletion strains, locus YNL183C, strain NPR1, stronger effect = lower value 0.944 | S. cerevisiae deletion strains, locus YNL197C, strain WHI3, stronger effect = lower value 1.01 | S. cerevisiae deletion strains, locus YNL209W, strain ssb2, stronger effect = lower value 0.994 | S. cerevisiae deletion strains, locus YNL224C, strain SQS1, stronger effect = lower value 0.998 | S. cerevisiae deletion strains, locus YNL233W, strain BNI4, stronger effect = lower value 1.03 | S. cerevisiae deletion strains, locus YNL248C, strain rpa49, stronger effect = lower value 0.98 | S. cerevisiae deletion strains, locus YNL250W, strain rad50, stronger effect = lower value 0.982 | S. cerevisiae deletion strains, locus YNL271C, strain bni1, stronger effect = lower value 0.974 | S. cerevisiae deletion strains, locus YNL298W, strain CLA4, stronger effect = lower value 1 | S. cerevisiae deletion strains, locus YNL307C, strain MCK1, stronger effect = lower value 0.986 | S. cerevisiae deletion strains, locus YNL322C, strain KRE1 (second series), stronger effect = lower value 0.96 | S. cerevisiae deletion strains, locus YNL322C, strain KRE1, stronger effect = lower value 1.01 | S. cerevisiae deletion strains, locus YNR049C, strain mso1, stronger effect = lower value 0.988 | S. cerevisiae deletion strains, locus YNR052C, strain pop2, stronger effect = lower value 0.984 | S. cerevisiae deletion strains, locus YOL006C, strain TOP1, stronger effect = lower value 1.13 | S. cerevisiae deletion strains, locus YOL012C, strain htz1 1.11 | S. cerevisiae deletion strains, locus YOL147C, strain pex11, stronger effect = lower value 0.99 | S. cerevisiae deletion strains, locus YOR001W, strain rrp6, stronger effect = lower value 0.982 | S. cerevisiae deletion strains, locus YOR061W, strain CKA2, stronger effect = lower value 1.02 | S. cerevisiae deletion strains, locus YOR069W, strain VPS5, stronger effect = lower value 1.02 | S. cerevisiae deletion strains, locus YOR070C, strain gyp1, stronger effect = lower value 0.989 | S. cerevisiae deletion strains, locus YOR080W, strain dia2, stronger effect = lower value 0.99 | S. cerevisiae deletion strains, locus YOR083W, strain WHI5 (second series), stronger effect = lower value 1.02 | S. cerevisiae deletion strains, locus YOR083W, strain WHI5, stronger effect = lower value 0.982 | S. cerevisiae deletion strains, locus YOR106W, strain vam3, stronger effect = lower value 0.999 | S. cerevisiae deletion strains, locus YOR136W, strain idh2, stronger effect = lower value 0.982 | S. cerevisiae deletion strains, locus YOR144C, strain elg1, stronger effect = lower value 0.992 | S. cerevisiae deletion strains, locus YOR184W, strain ser1, stronger effect = lower value 0.994 | S. cerevisiae deletion strains, locus YOR231W, strain MKK1, stronger effect = lower value 0.99 | S. cerevisiae deletion strains, locus YOR265W, strain rbl2, stronger effect = lower value 0.974 | S. cerevisiae deletion strains, locus YOR270C, strain vph1, stronger effect = lower value 1 | S. cerevisiae deletion strains, locus YOR290C, strain snf2, stronger effect = lower value 0.996 | S. cerevisiae deletion strains, locus YOR316C, strain cot1, stronger effect = lower value 0.985 | S. cerevisiae deletion strains, locus YPL051W, strain arl3, stronger effect = lower value 1 | S. cerevisiae deletion strains, locus YPL055C, strain LGE1, stronger effect = lower value 0.991 | S. cerevisiae deletion strains, locus YPL078C, strain atp4, stronger effect = lower value 0.982 | S. cerevisiae deletion strains, locus YPL106C, strain sse1, stronger effect = lower value 0.956 | S. cerevisiae deletion strains, locus YPL240C, strain hsp82, stronger effect = lower value 0.99 | S. cerevisiae deletion strains, locus YPL241C, strain CIN2, stronger effect = lower value 1 | S. cerevisiae deletion strains, locus YPL256C, strain CLN2, stronger effect = lower value 0.968 | S. cerevisiae deletion strains, locus YPR119W, strain clb2, stronger effect = lower value 0.988 | S. cerevisiae deletion strains, locus YPR141C, strain kar3, stronger effect = lower value 0.995 | S. cerevisiae deletion strains, locus YPR163C, strain tif3, stronger effect = lower value 0.993 | S. cerevisiae deletion strains, locus YPR167C, strain met16, stronger effect = lower value 0.98 | S. cerevisiae deletion strains, strain wtn01, stronger effect = lower value 0.987 | S. cerevisiae strains, strain wild type, stronger effect = lower value 1.02
